# Where “and” joins values, the source holds several entries; their conditions need not be identical. Identical values can stand only once. Hit rate of the full screen: of about 220,000 compounds, about 16,000 (7.3%) were called active. Entries that show only a call come without a potency. Not shown: some 25% with an inconclusive outcome. Calls come from the whole dose curve; as a rule, active = well fitted inhibition curve with a large enough effect (not every such curve was filed as active); inconclusive = small, poorly fitted or top-dose-only effect, or another doubt; inactive = no such curve, though single readings can be large or run the other way. This excerpt belongs to a sample that is enriched for actives. Some structures have more than one record in an assay (separate samples or runs), and their calls can disagree.
# Biological target: Aldehyde dehydrogenase 1A1 (Homo sapiens) (UniProt P00352)
# Sequence (P00352 whole entry, looked up): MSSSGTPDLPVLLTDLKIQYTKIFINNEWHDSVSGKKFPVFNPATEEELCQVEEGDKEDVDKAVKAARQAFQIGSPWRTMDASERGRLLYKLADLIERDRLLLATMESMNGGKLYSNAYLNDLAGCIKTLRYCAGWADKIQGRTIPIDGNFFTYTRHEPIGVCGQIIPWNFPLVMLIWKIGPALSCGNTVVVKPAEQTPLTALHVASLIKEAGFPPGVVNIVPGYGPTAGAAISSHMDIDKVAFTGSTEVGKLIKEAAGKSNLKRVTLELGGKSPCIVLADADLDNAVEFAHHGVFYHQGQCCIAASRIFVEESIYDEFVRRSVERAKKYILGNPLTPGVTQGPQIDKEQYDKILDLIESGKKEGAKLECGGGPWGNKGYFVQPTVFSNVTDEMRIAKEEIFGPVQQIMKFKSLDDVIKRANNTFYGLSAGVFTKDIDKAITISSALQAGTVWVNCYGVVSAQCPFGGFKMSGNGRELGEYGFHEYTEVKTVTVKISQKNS
# Assay: qHTS Assay for Inhibitors of Aldehyde Dehydrogenase 1 (ALDH1A1)
# Conditions: Purified ALDH1A1, NADH fluorescence, propionaldehyde substrate; series mostly up to 75.3 µM
# Potency is the fitted concentration of half-maximal effect.
Compound,Potency,"activity, negative = inhibition"
CCc1ccc2c(c1)C(c1ccc([N+](=O)[O-])cc1)=NNC(c1ccccc1)=N2,inactive,
S=C(Nc1ccc(Br)cc1Cl)N1CCC2(CC1)OCCO2,inactive,
OC(COCCC12CC3CC(CC(C3)C1)C2)CN1CCCCC1 (stereo not drawn),20 µM (active),
Cn1c(=O)c2cc(S(=O)(=O)NCCC(=O)Nc3ccc(F)cc3F)ccc2n(C)c1=O,inactive,
O=C(CCCN1C(=O)CCC1=O)Nc1ccc(Cl)c(C(F)(F)F)c1,inactive,
CCC1(CC)NC(=O)N(CC(=O)OCC(=O)NC(=O)c2ccccc2)C1=O,inactive,
N#Cc1c(N)nc2c(c1N)CC(C(F)(F)F)O2 (stereo not drawn),inactive,
Cc1cccc(OCC(=O)Nc2ccccc2F)c1,inactive,
Cc1nc2ccccn2c1C(=O)NN=C1CCN(C)CC1,20 µM (active),
OCCNCc1cccc(OCc2ccccc2Cl)c1,inactive,
CCCCCC(=O)NC(=S)NNC(=O)c1ccc([N+](=O)[O-])cc1,14.1 µM (active),
Cc1cc(C)n(-c2nc(SCC(=O)N3CCCC3)c3c4c(sc3n2)CCCC4)n1,14.1 µM (active),
Cc1cc([N+](=O)[O-])ccc1NC(=O)c1ccc(NC(=O)C(C)C)cc1,inactive,
CCN(CCCNC(=O)CSc1cc(=O)n(C)c2cc(Cl)ccc12)Cc1ccccc1,inactive,
Cn1c(=O)cc(OCC(=O)N2CCN(c3ccccc3F)CC2)c2ccccc21,inactive,
COc1ccc(C)cc1NC(=O)CSc1ccc(Cl)cc1,inactive,
CCCn1c(SCC(=O)Nc2c(C)cccc2C)nnc1C(C)C,inactive,
CCO[C@H]1OC(C(=O)N2CCN(Cc3ccccc3)CC2)=C[C@@H](c2cn(C(C)=O)c3ccccc23)[C@@H]1CCCO,inactive,
COc1ccc(Cl)cc1NC(=O)CNc1ccccc1F,31.6 µM (active),
Cc1c(C(=O)N2CCOCC2)[nH]c2ccc(OCc3ccccc3)cc12,inactive,
CN(C)c1nc(N)nc(Cn2nnc(-c3ccc(C(F)(F)F)cc3)n2)n1,inactive,
O=C(/C=C/c1cccc([N+](=O)[O-])c1)NCCSCc1ccco1,20 µM (active),
O=C(N/N=C/c1ccccn1)c1cccnc1,inactive,
CCC(C)NC(=O)C1c2ccccc2Oc2ccccc21 (stereo not drawn),inactive,
Cc1ccccc1NC(=O)Nc1ccccc1N1CCCCC1,inactive,
O=C(CCc1ccccc1)Nc1ncc([N+](=O)[O-])s1,inactive,

Compound,Potency,"activity, negative = inhibition"
Cn1cc(CCC(=O)N2CCCC(C(=O)c3ccc(C(C)(C)C)cc3)C2)cn1 (stereo not drawn),inactive,
C/C(N)=C(/C#N)C(=O)COC(=O)CNS(=O)(=O)c1ccc(C)cc1,inactive,
c1ccc(CCn2nnnc2CN2CCN(C3CCCC3)CC2)cc1,inactive,
CN(C)C(=O)c1nc2ccc(Cl)cn2c1CN1CCN(c2ncccn2)CC1,inactive,
COc1ccccc1NC(=O)C1=C(C)NC2=C(C(=O)CCC2)C1c1ccc(C)o1 (stereo not drawn),inactive,
Cc1c(O)cc(O)c2c(=O)c(-c3ccc(O)cc3)coc12,25.1 µM (active),
O=C(Cn1cnc2c(nnn2-c2ccccc2)c1=O)N1CCC(Cc2ccccc2)CC1,inactive,
Cc1ccc(C(=O)Cn2cccn2)cc1,inactive,
COc1cc(CC(=O)N/N=C/c2ccccc2)c([N+](=O)[O-])cc1OC,inactive,
N#CC1=C(N)N(c2ccc(F)cc2)C(=O)C1,22.4 µM (active),
Cc1nnc(SCC(N)=O)n1CC1CCCO1 (stereo not drawn),inactive,
CCOC(=O)c1c(C)oc2cc(Br)c(OCC(N)=O)cc12,inactive,
CC(=O)Nc1ccn(Cc2c(F)cccc2Cl)n1,inactive,
CN(C)N(C)C(=O)C(O)(c1ccccc1)c1ccccc1,inactive,
Cc1cccc(C)c1NC(=O)CCCSc1nnc(-c2ccco2)n1-c1ccccc1,25.1 µM (active),
O=C(CSc1ncn[nH]1)Nc1nsc(-c2ccccc2)n1,inactive,
C=CCn1c2ccccc2c2nnc(SCc3[nH]c(=O)[nH]c3C(=O)CCCCC(=O)OCC)nc21,10 µM (active),
CCCCN(C)CCNC(=O)CSCc1ccc(C)cc1,inactive,
COc1ccc(N(CC(=O)NC2CCCC2)C(=O)CS(=O)CC(=O)Nc2ccc3c(c2)OCO3)cc1 (stereo not drawn),inactive,
Cc1cc(NC(=O)CCC2COc3ccccc3O2)no1 (stereo not drawn),inactive,
Cc1ncc([N+](=O)[O-])n1CCOC(=O)c1ccc(Br)cc1,inactive,
COC(=O)C1=C(C)N(C(C)c2ccccc2)C(=O)/C1=C\c1ccco1 (stereo not drawn),inactive,
O=C(CCc1ccccc1)NNc1ccc(F)cc1,inactive,
Cc1nnc(SCC(=O)N2CCN(c3ccccc3)CC2)n1-c1ccccc1,inactive,
COc1ccccc1-n1nnnc1S(=O)(=O)Cc1ccc(Cl)cc1,2.51 µM (active),
CCCSC1=C(C#N)C(c2ccccc2C)C(C(=O)OC)C(=O)N1 (stereo not drawn),inactive,

Compound,Potency,"activity, negative = inhibition"
CCCC(=O)NC(=S)Nc1ccc(CN2CCOCC2)cc1,inactive,
CCOc1ccc(C(=O)NC2CCN(CC(=O)NCc3cccs3)CC2)cc1,inactive,
Cc1cnc(C(=O)OCC(=O)NCCCc2ccccc2)cn1,inactive,
CCCN(CCC)c1ccc(C(O)c2nnc(-c3ccccc3)o2)cc1 (stereo not drawn),inactive,
CCCCC(O)(CCCC)C(=O)NN(C(=O)CCl)c1ccccc1,3.98 µM (active),
COc1ccc(CNC(=O)C2CCN(S(C)(=O)=O)CC2)cc1,inactive,
CCN1C(=O)/C(=C2/Sc3ccccc3N2CCCS(=O)(=O)O)SC1=S,inactive,
CCCCc1ccc(NC(=S)NCCCN2CCOCC2)cc1,inactive,
CCOC(=O)C(=O)C1C(=O)Nc2ccccc21 (stereo not drawn),14.1 µM (active),
COc1ccc(OC)c(S(=O)(=O)Nc2cccc(-c3ccc4nncn4n3)c2)c1,inactive,
Cn1c(=N)n(CC(O)c2cccs2)c2ccccc21 (stereo not drawn),inactive,
C/C=C/c1ccc(OCCOc2ccc(C=O)cc2OC)c(OC)c1,inactive,
c1csc(-c2nnc(COc3ccc4c(c3)OCO4)o2)c1,inactive,
O=C(Nc1ccc(F)cc1)C1CCN(C(=O)c2ccc([N+](=O)[O-])cc2)CC1,inactive,
CCOC(=O)C1=C(C)Nc2nc3ccccc3n2C1c1cccs1 (stereo not drawn),inactive,
CC1Cc2cc(/C(O)=C3\C(=O)C(=O)N(CCN4CCOCC4)C3c3ccccc3F)ccc2O1 (stereo not drawn),inactive,
COC(=O)c1cc(C(=O)OC)cc(N2C(=O)CC(N3CCN(c4ccccc4)CC3)C2=O)c1 (stereo not drawn),31.6 µM (active),
Cc1cccc(C(=O)N2CCc3c([nH]c4ccccc34)C2CC(C)C)n1 (stereo not drawn),inactive,
COc1ccc(-c2nn(-c3ccccc3)cc2/C=C\C(=O)Nc2ccc(C(=O)O)cc2)cc1,inactive,
Cc1ccc(C)c(-n2cc(CN3CCN(C(=O)c4ncn[nH]4)CC3)c(-c3ccccc3)n2)c1,inactive,
CCCOc1ccc(C2c3c(oc4cc(C)c(C)cc4c3=O)C(=O)N2CCCN2CCOCC2)cc1 (stereo not drawn),3.98 µM (active),
COc1ccc(OC)c(C(c2nnnn2C(C)(C)C)N2CCc3ccccc3C2)c1 (stereo not drawn),inactive,
COc1ccc(/C=C(/CC(=O)Nc2ccc(C)cc2)c2nc3ccccc3s2)cc1,inactive,
CCOc1ccc(C(=O)Nc2cccc(-c3ccc4nncn4n3)c2)cc1,inactive,
COc1cccc(OC)c1C(=O)Nc1ccc(N2CCCCC2)cc1,inactive,
COc1ccc(-c2csc(NC(=O)CCCc3cccs3)n2)cc1,inactive,

Compound,Potency,"activity, negative = inhibition"
COc1ccccc1C(=O)N1CC2(C)CC1CC(C)(C)C2 (stereo not drawn),inactive,
O=S(=O)(NN=C1CCCCCCC1)c1ccc(Br)cc1,11.2 µM (active),
COC(=O)[C@H](C)[C@H]1C[C@]1(C)[C@H](NC(=O)OCc1ccccc1)c1ccccc1,inactive and 22.4 µM (active),
O=C(CN1C(=O)/C(=C\c2ccccc2F)SC1=S)Nc1nc2ccccc2s1,inactive,
COc1cc(CNCCN(C)C)ccc1OCc1c(F)cccc1Cl,inactive,
CCSc1sc(CC)cc1C=O,inactive,
O=C(Nn1c(-c2ccccc2)nc2ccccc2c1=O)c1ccc([N+](=O)[O-])cc1,inactive,
C/C(CC1CC(C)(C)OC1=O)=N/Nc1nc(-c2ccccc2)cs1 (stereo not drawn),7.94 µM (active),
Cc1ccc(S(=O)(=O)N2CCCC2C(=O)NCc2ccco2)cc1 (stereo not drawn),28.2 µM (active),
CCC(C)NC(=O)Cn1nc(C(F)(F)F)c2c1CCC2 (stereo not drawn),inactive,
O=C(Nc1ccc(N2CCN(C(=O)c3ccccc3)CC2)c(Cl)c1)c1cccnc1,inactive,
COc1ccccc1/C=C/C=N/n1c(-c2ccc(Cl)cc2Cl)n[nH]c1=S,20 µM (active),
CCOC(=O)c1ccc(Nc2cc(C)nc3nc(C)nn23)cc1,inactive,
COc1ccc(C2C(C(=O)N3CCN(c4ccc(OC)cc4)CC3)c3ccccc3C(=O)N2C)cc1 (stereo not drawn),inactive,
O=c1[nH]c2cccnc2n(CCNc2ncc(C(F)(F)F)cc2Cl)c1=O,inactive,
C=CCC1CCC(=O)N2CCCC12 (stereo not drawn),,9.92% [at 120 µM] (inactive)
O=S(=O)(NCCSc1ccccn1)c1ccc(Cl)cc1,inactive,
CN(Cc1ccc2nsnc2c1)Cc1nc(Cc2cccc(F)c2)no1,inactive,
Cc1nc2ccccc2c2oc(C(=O)NCC3CCCO3)cc12 (stereo not drawn),14.1 µM (active),
CC12C(=O)N(c3ccccc3)C(=O)C1C(c1ccccc1)N1CCCN12 (stereo not drawn),inactive,
CCC(C)[C@@H](C(=O)N1CCNCC1)n1cc(CCCCN)nn1 (stereo partly drawn),inactive,
O=C(Nc1ccc2c(c1)OCO2)c1sc2cc(Cl)ccc2c1Cl,inactive,
OC(CNCc1ccc(Cl)c(Cl)c1)c1ccccc1 (stereo not drawn),inactive,
COc1ccc(C(=O)N/N=c2\oc3ccccc3cc2C(N)=O)cc1,inactive,
COc1ccccc1-c1nnc(NC(=O)c2cccc(N3C(=O)CCC3=O)c2)o1,inactive,

# Source: PubChem BioAssay AID1030 (National Center for Advancing Translational Sciences (NCATS), 2008)
